The values that follow come from PubChem BioAssay.

Active and inactive are the calls of the source.

Assay [1] is described as follows: optical density shifts of acrAB sulA E. coli – strain DRC41, OD650, 48 h, E. coli filamentation inducer project, primary screen (AID 1152).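 Also: E. coli MC1000 strain DRC41 lacking acrAB efflux pump and sulA.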 The note with it: higher = more signal, called active from +8 up or from −8 down.
Assay [2] in a line: probe aLefty1 binding on compound microarray – biochemical, small-molecule microarray, 635/667 nm fluorescence, primary screen (AID 1153).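 Also: score merges spot fluorescence with signal-to-noise ratio from the scanned slide images.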 The note with it: higher = more signal.
The nature of assay [3]: plasmodial surface anion channel blockers, osmotic lysis – cell-based, P. falciparum Indochina, OD700, 1 h, primary screen (AID 1154). The note with it: P. falciparum Indochina infected RBC osmotic lysis, higher = more signal, called active from +8 up or from −8 down.
Assay [4] can be described thus: plasmodial surface anion channel blockers, osmotic lysis – cell-based, P. falciparum Indochina, OD700, 2 h, primary screen (AID 1155).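 Also: lysis reports solute entry through the parasite surface anion channel PSAC.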 The note with it: P. falciparum Indochina infected erythrocytes, higher = more signal, called active from +8 up or from −8 down.
A short description of assay [5]: changes in parasitized red cell lysis, either direction – P. falciparum Indochina, OD700, 3 h, PSAC antagonist project, primary screen (AID 1156). The note with it: P. falciparum-infected erythrocytes, osmotic lysis, higher = more signal, called active from +8 up or from −8 down.
A short description of assay [6]: plasmodial surface anion channel blockers, osmotic lysis – cell-based, P. falciparum Indochina, OD700, 18 h, primary screen (AID 1157). The note with it: P. falciparum Indochina infected erythrocytes, osmotic lysis OD700, 18 h; higher = more signal, called active from +8 up or from −8 down.
Assay [7] is described as follows: S6 kinase pathway phospho-S6 level changes – cell-based, A549, cytoblot, luminescence, serum-stimulated, primary screen (AID 1158).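 Also: serum-stimulated A549 lung adenocarcinoma cells; signal is phosphorylated S6 detected by cytoblot immunostaining with HRP secondary.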 The note with it: 5 h, higher = more signal.
The target in assay [8] is NADPH oxidase 2 (Homo sapiens) (UniProt P04839). The assay can be described thus: compounds shifting NOX2 Amplex Red fluorescence – cell-based, HEK293-NOX2, PMA-stimulated, NOX inhibitor project, primary screen (AID 1159). Also: test concentration not given here. The note with it: 45 min, higher = more signal, called active from +8 up or from −8 down.
The target in assay [9] is NADPH oxidase 4 (Homo sapiens) (UniProt Q9NPH5). Nature of the assay: compounds shifting NOX4 Amplex Red fluorescence – cell-based, HEK293-NOX4, tetracycline-induced, NOX inhibitor project, primary screen (AID 1160). The note with it: HEK293-NOX4, Amplex Red H2O2 fluorescence, 45 min; higher = more signal, called active from +8 up or from −8 down.
In assay [10] the target is NADPH oxidase 5 (Homo sapiens) (UniProt Q96PH1). The assay can be described thus: compounds shifting NOX5 Amplex Red fluorescence – cell-based, HEK293-NOX5, NOX inhibitor project, primary screen (AID 1161). The note with it: HEK293-NOX5, ionomycin, 45 min, higher = more signal.
A short description of assay [11]: compound effects on lung adenocarcinoma cell viability – A549, calcein-AM fluorescence, 48 h, basal, profiling panel (AID 1162). Also: test concentration not given here. The note with it: higher = more signal.
Assay [12] can be described thus: compound effects on differentiated 3T3-L1 adipocyte viability – cell-based, 3T3-L1 adipocytes, calcein-AM fluorescence, 48 h, basal, profiling panel (AID 1163). Also: test concentration not given here. The note with it: 3T3-L1 adipocytes viability, higher = more signal.
The nature of assay [13]: compound effects on hepatocellular carcinoma cell viability – HepG2, calcein-AM fluorescence, 48 h, basal, profiling panel (AID 1164). Also: test concentration not given here. The note with it: higher = more signal.
Assay [14] is described as follows: compound effects on multiple myeloma cell viability – MM1S, calcein-AM fluorescence, 48 h, basal, profiling panel (AID 1165).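 Also: viability of MM1S multiple myeloma cells under basal unstimulated conditions; test concentration not given here.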 The note with it: higher = more signal.
Assay [15] in a line: calcein-AM signal in unstimulated myeloma cells – cell-based, calcein-AM fluorescence, 48 h, PK04 Diversity Set, profiling panel (AID 1166).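 Also: cells grown under basal conditions without added stimulus; test concentration not given here.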 The note with it: RPMI8226 myeloma viability, higher = more signal.
Assay [16] can be described thus: JC-1 mitochondrial signal, unstimulated HepG2 cells – cell-based, JC-1 fluorescence, 24 h, 100 nL compound, profiling panel (AID 1167). Also: test concentration not given here. The note with it: HepG2 mitochondrial potential, higher = more signal.
A short description of assay [17]: JC-1 mitochondrial signal, unstimulated adipocytes – cell-based, JC-1 fluorescence, 3T3-L1 adipocytes, 24 h, 100 nL compound, profiling panel (AID 1168). Also: test concentration not given here. The note with it: JC-1 mitochondrial fluorescence, higher = more signal, called active from +8 up or from −8 down.
Assay [18] can be described thus: JC-1 mitochondrial signal, unstimulated myeloma cells – cell-based, JC-1 fluorescence, RPMI8226, 24 h, 100 nL compound, profiling panel (AID 1169). Also: test concentration not given here. The note with it: JC-1 mitochondrial potential fluorescence, higher = more signal.
Assay [19] is described as follows: JC-1 mitochondrial signal, unstimulated MM1S myeloma – cell-based, JC-1 fluorescence, 24 h, 100 nL compound, profiling panel (AID 1170). Also: test concentration not given here. The note with it: MM1S mitochondrial potential, higher = more signal.
Assay [20] in a line: resazurin metabolic signal in A549 cells – cell-based, resazurin fluorescence, 24 h, PK04 Diversity Set, profiling panel (AID 1171). Also: test concentration not given here. The note with it: A549 viability, higher = more signal, called active from +8 up or from −8 down. (Alamar Blue is a resazurin reagent that responds to reducing activity.)

Sequence of NADPH oxidase 2 (Homo sapiens) (P04839 whole entry, looked up): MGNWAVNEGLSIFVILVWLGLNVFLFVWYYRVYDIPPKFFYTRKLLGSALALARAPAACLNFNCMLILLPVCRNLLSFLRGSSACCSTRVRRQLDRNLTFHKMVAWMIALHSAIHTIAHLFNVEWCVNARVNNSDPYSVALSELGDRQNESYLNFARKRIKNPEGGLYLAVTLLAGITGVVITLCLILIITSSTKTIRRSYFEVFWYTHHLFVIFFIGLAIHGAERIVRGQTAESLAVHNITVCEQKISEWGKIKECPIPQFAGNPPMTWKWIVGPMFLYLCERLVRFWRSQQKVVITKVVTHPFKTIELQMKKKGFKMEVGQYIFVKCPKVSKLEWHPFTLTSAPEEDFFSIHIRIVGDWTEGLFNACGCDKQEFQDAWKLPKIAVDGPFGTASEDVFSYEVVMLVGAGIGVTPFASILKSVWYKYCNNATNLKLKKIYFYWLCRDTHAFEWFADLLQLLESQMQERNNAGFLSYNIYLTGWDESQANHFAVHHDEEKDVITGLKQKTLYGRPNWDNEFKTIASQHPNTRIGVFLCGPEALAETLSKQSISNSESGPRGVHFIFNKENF
Sequence of NADPH oxidase 5 (Homo sapiens) (Q96PH1 whole entry, looked up): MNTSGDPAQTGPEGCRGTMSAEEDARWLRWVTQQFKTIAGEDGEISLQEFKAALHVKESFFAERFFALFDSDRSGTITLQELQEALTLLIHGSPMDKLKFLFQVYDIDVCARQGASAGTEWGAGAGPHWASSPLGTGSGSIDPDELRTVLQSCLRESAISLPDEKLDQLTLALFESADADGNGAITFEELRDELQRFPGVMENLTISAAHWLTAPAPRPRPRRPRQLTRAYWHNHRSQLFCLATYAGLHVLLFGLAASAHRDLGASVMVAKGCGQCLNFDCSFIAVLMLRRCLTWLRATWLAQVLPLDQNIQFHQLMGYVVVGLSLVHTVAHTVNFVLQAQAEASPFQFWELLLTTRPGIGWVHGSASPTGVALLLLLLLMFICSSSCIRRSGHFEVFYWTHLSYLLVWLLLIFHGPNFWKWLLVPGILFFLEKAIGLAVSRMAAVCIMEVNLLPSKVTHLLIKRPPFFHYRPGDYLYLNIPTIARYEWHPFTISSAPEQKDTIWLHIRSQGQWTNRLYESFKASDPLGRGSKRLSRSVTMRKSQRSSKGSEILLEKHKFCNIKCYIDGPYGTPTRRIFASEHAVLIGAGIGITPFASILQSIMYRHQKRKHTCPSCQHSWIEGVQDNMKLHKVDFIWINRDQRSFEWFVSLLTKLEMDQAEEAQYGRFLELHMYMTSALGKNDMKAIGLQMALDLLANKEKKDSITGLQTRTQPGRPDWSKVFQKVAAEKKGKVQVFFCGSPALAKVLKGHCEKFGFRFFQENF
Sequence of NADPH oxidase 4 (Homo sapiens) (Q9NPH5 whole entry, looked up): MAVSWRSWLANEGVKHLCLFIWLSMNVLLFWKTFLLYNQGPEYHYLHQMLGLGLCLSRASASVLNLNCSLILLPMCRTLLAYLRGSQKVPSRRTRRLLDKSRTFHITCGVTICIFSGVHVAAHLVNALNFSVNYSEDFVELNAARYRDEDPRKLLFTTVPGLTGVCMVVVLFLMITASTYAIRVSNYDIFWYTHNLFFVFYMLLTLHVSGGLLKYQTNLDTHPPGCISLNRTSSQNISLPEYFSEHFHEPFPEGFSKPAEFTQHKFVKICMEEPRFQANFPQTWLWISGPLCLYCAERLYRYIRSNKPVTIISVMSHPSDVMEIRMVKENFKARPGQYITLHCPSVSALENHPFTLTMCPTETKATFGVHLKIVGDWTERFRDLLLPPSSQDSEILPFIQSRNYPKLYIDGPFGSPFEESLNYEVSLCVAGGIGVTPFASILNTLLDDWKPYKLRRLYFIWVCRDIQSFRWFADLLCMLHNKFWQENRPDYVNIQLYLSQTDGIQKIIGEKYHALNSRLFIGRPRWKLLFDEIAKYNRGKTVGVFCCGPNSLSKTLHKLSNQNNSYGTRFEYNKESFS

In the case of `C=C(CCCC)/C(=C/C[C@H](OC(C)=O)c1ccccc1OCCO)c1cc(C(=O)OC)ccc1OC`, the z-score is 1.02 (inactive) in assay [1]; 15.1 (active) in assay [3]; 0.621 (inactive) in assay [4]; 2.54 (inactive) in [5]; -1.43 (inactive) in [6]; 0.708 in assay [7]. The z-score in assay [8] was 0.254 (inactive); in assay [9], 0.101 (inactive); in [10], -1.92; in assay [11], 0.379; in [12], 1.66; in assay [13] it was -0.418. The z-score was -1.36 in assay [14]; -1.93 in assay [15]; 2.79 in assay [16]; 0.63 (inactive) in assay [17]; 0.275 in assay [18]; 0.0208 in assay [19]. Also, the z-score in [20] was 0.423 (inactive). In assay [2], the composite z-score is -0.0046.
On to `CCOC(=O)C[C@H]1[C@H](OC(=O)c2ccc(C(=O)c3ccccc3)cc2)[C@@H](NC(=O)c2ccccc2)c2cc(OCCCO)ccc2N1C(=O)c1ccc2ccccc2n1`, for which the z-score is 0.181 (inactive) in [1]; 2.66 (inactive) in assay [3]; 0.748 (inactive) in assay [4]; -0.2 (inactive) in assay [5]; 0.454 (inactive) in [6]; -0.0519 in [7]. Also, the z-score was -1.14 (inactive) in [8]; 0.923 (inactive) in [9]; 1.94 in assay [10]; 0.29 in [11]; -0.356 in assay [12]; 0.74 in [13]. The z-score is 0.294 in assay [14]; -0.465 in assay [15]; 1 in assay [16]; 1.76 (inactive) in assay [17]; -0.517 in assay [18]; -0.386 in [19]. Also, in [20], the z-score was -0.142 (inactive). In [2], the composite z-score is -0.328.
In the case of `COCCOC(=O)N1C(=O)[C@@]2(c3cc(C#CCNC(N)=O)ccc31)[C@H](C(=O)Nc1nc3ccccc3s1)[C@H]1C(=O)O[C@H](c3ccccc3)[C@H](c3ccccc3)N1[C@@H]2c1ccc(OCCO)cc1`, the z-score was -0.537 (inactive) in [1]; 2.48 (inactive) in [3]; 1.23 (inactive) in assay [4]; 0.0531 (inactive) in assay [5]; 0.559 (inactive) in assay [6]; -0.0692 in [7]. For the same molecule, the z-score in assay [8] was 1.42 (inactive); in [9], 1.19 (inactive); in [10], 1.4; in [11] it was -0.649; in assay [12], 1.2; in assay [13], -1.22. Moreover, the z-score in assay [14] is -2.58; in assay [15] it was -0.0496; in assay [16], -3.26; in assay [17], 1 (inactive); in [18] it was -0.692; in assay [19], -1.53. In addition, in [20], the z-score was 0.385 (inactive). Further, the composite z-score in assay [2] amounted to 0.729.
`COCCOC(=O)N1C(=O)[C@@]2(c3cc(C#CCC(C(=O)OC)C(=O)OC)ccc31)[C@H](c1ccccc1OCCO)N1[C@H](c3ccccc3)[C@H](c3ccccc3)OC(=O)[C@H]1[C@@H]2C(=O)N1CCN(c2ncccn2)CC1`: the z-score in [1] is 1.2 (inactive); in [3], 2.83 (inactive); in assay [4], 1.11 (inactive); in assay [5], 1.28 (inactive); in [6] it was 0.851 (inactive); in [7], -0.139. Besides, the z-score in assay [8] is 0.823 (inactive); in assay [9] it was 0.656 (inactive); in assay [10] it was 1.27; in [11], -0.0169; in assay [12], 1.16; in assay [13], 0.469. Also, the z-score in assay [14] is -1.59; in assay [15], -2.45; in assay [16], 0.8; in assay [17], 2.27 (inactive); in [18], -0.78; in assay [19] it was -0.522. Moreover, the z-score in assay [20] was 0.934 (inactive). The molecule also showed a composite z-score in assay [2] of 1.16.
